# Records with an inconclusive call do not appear. Active and inactive are the calls of the source. Rule for the calls: active = hit-call score of the fitted dose curve at least 0.9, where 1 is the maximum; inconclusive = response in the unintended direction; inactive = score below 0.9.
# Key:
# [1] = target: rat Gamma-Aminobutyric Acid Type A Receptor BDZ, alpha 6 site (GABARa6), Gabra6 (gene 29708) (UniProt P30191); experiment: NVS_LGIC_rGABARa6: NovaScreen (NVS) Ligand-Gated Ion Channel Assay for rat Gamma-Aminobutyric Acid Type A Receptor BDZ, alpha 6 site (GABARa6) (AID 2283339)
# Method in brief: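 Rat cerebellar membranes; radioligand binding, filtration and scintillation counting, read 1 h after dosing. Single-concentration duplicate screen at 25 uM, then concentration-response up to 50 uM for actives; loss of signal fitted versus DMSO baseline.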
# [2] = target: Norway rat Vesicular Monoamine Transporter (VMAT2), neurotransmitter transporter, Slc18a2 (gene 25549) (UniProt Q01827); experiment: NVS_TR_rVMAT2: NovaScreen (NVS) Transporter Assay for Norway rat Vesicular Monoamine Transporter (VMAT2), neurotransmitter transporter (AID 2283376);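 note: actives lower the bound radioligand signal below the DMSO level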
# Method in brief: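 Rat forebrain tissue preparation used in a cell-free radioligand binding format; displacement read by filter-based scintillation counting 1 hour after dosing. Primary screen in duplicate at 25 uM, actives then run in concentration series; loss of signal versus DMSO baseline.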
# [3] = target: bovine Estrogen Receptor (ER), ESR1 (gene 407238) (UniProt P49884); experiment: NVS_NR_bER: NovaScreen (NVS) Nuclear Receptor Binding Assay for bovine Estrogen Receptor (ER) (AID 2283345);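 note: actives lower the bound radioligand count which means they displace the ER ligand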
# Method in brief: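 Bovine uterine membranes; tritiated or iodinated radioligand; competitive displacement; 18 h; scintillation read; DMSO negative control; 25 uM duplicates, then concentration series for actives.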
# [4] = target: Estrogen receptor (Homo sapiens) (UniProt P03372); experiment: NVS_NR_hER: NovaScreen (NVS) Nuclear Receptor Binding Assay for human Estrogen Receptor (ER) (AID 2283348)
# Method in brief: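 Cell-free radioligand binding with protein extracted from MCF7 cells; scintillation counting 18 hours after dosing. Loss of signal versus DMSO baseline read as displacement; primary single-concentration screen at 25 uM in duplicate, actives retested in concentration series.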
# [5] = TOX21_p53_BLA_p2_viability: Viability Assessment in the Tox21 HCT-116 p53 Agonism Beta-lactamase Assay, Phase 2 (AID 2283591);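 note: compound exposure lasted 16 h at 37 °C; actives lower the ATP signal meaning cytotoxicity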
# Method in brief: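 HCT-116 p53-bla cells (4000/well) rested 5 h at 37C, then received compounds in DMSO (217-fold dilution) for 16 h at 37C, 5% CO2. After the CCF4 read, CellTiter-Glo was added; ATP luminescence was read after 30 min at room temperature.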
# [6] = target: Cellular tumor antigen p53 (Homo sapiens) (UniProt P04637); experiment: TOX21_p53_BLA_p2_ratio: Tox21 HCT-116 p53 Agonism Beta-lactamase Assay, Ratio, Phase 2 (AID 2283592)
# Method in brief: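 In this cell-based reporter format, HCT116 cells were dosed with chemicals delivered from DMSO by 217-fold dilution and incubated 16 h at 37C. Emission at 460 and 530 nm after 2 h CCF4-AM loading provided the ratio, fitted upward versus DMSO.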
# [7] = target: Cellular tumor antigen p53 (Homo sapiens) (UniProt P04637); experiment: TOX21_p53_BLA_p3_ratio: Tox21 HCT-116 p53 Agonism Beta-lactamase Assay, Ratio, Phase 3 (AID 2283596)
# Method in brief: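 HCT116 p53-bla cells (4000/well) given compound in DMSO (217-fold dilution) after 5 h, incubated 16 h at 37C. CCF4-AM substrate 2 h at room temperature; 460/530 nm emission ratio, gain fitted against DMSO.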
# [8] = TOX21_p53_BLA_p4_viability: Viability Assessment in the Tox21 HCT-116 p53 Agonism Beta-lactamase Assay, Phase 4 (AID 2283597);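 note: hits lower the luminescence signal meaning cytotoxicity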
# Method in brief: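 We seeded HCT116 p53 reporter cells at 4000/well and waited 5 h. We then added compounds in DMSO at a 217-fold dilution and incubated for 16 h. Viability was read as CellTiter-Glo luminescence after 30 min at RT.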
# [9] = target: Cellular tumor antigen p53 (Homo sapiens) (UniProt P04637); experiment: TOX21_p53_BLA_p5_ratio: Tox21 HCT-116 p53 Agonism Beta-lactamase Assay, Ratio, Phase 5 (AID 2283599)
# Method in brief: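 HCT-116 cells carrying a p53-inducible beta-lactamase reporter were seeded at 4000 cells/well and dosed after 5 h with compound in DMSO (217-fold dilution). After 16 h at 37C, CCF4-AM substrate was added for 2 h, and the 460/530 nm emission ratio was scored as gain-of-signal versus DMSO.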
# [10] = TOX21_p53_BLA_p5_viability: Viability Assessment in the Tox21 HCT-116 p53 Agonism Beta-lactamase Assay, Phase 5 (AID 2283600)
# Method in brief: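 Compounds, pinned from DMSO at 217-fold dilution, were left on the cells for 16 h. The viability endpoint was ATP content measured by CellTiter-Glo luminescence, where falling signal reflects cytotoxicity.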
# [11] = target: Cellular tumor antigen p53 (Homo sapiens) (UniProt P04637); experiment: TOX21_p53_BLA_p4_ratio: Tox21 HCT-116 p53 Agonism Beta-lactamase Assay, Ratio, Phase 4 (AID 2283601)
# Method in brief: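 HCT116 cells carrying an inducible beta-lactamase reporter were plated at 4000 cells/well, rested 5 h, then exposed to compounds in DMSO (217-fold dilution) for 16 h at 37C. CCF4-AM substrate was loaded 2 h at room temperature; 460/530 nm emission ratio scored gain-of-signal versus DMSO.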
# [12] = target: PGR (gene 5241) (UniProt P06401); experiment: TOX21_PR_BLA_Followup_Antagonist_ratio: Tox21 HEK293 Progesterone Receptor (PR) Antagonism Beta-lactamase Follow-Up Assay, Ratio (AID 2283934)
# Method in brief: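 PR-UAS-bla HEK293T cells, 3,000/well in 2% charcoal-stripped FBS, given compound plus 1nM R5020 agonist for 16 hr at 37C. Beta-lactamase FRET substrate 2 hours, ratio cleaved/uncleaved fluorescence; viability by CellTiter-Glo in same wells.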
# [13] = TOX21_PR_BLA_Followup_Agonist_viability: Viability Assessment in the Tox21 HEK293 Progesterone Receptor (PR) Agonism Beta-lactamase Follow-Up Assay (AID 2283935);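 note: signal loss means lower viability so actives are cytotoxic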
# Method in brief: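 PR-UAS-bla HEK293T cells in 2% charcoal-stripped FBS medium, plated 6 hr before compound addition, exposed 16 hr at 37C. Viability read by CellTiter-Glo ATP luminescence after 30 min at room temperature, in the same wells as the beta-lactamase readout.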
# [14] = TOX21_PR_BLA_Followup_Antagonist_viability: Viability Assessment in the Tox21 HEK293 Progesterone Receptor (PR) Antagonism Beta-lactamase Follow-Up Assay (AID 2283936);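 note: hits lower the luminescence signal meaning cytotoxicity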
# Method in brief: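 PR-UAS-bla HEK293T cells (3,000/well, 2% charcoal-stripped FBS) given compound plus R5020 agonist, 16 h at 37C. CellTiter-Glo added after bla read, 30 min at room temperature; luminescence loss indicates cytotoxicity.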
# [15] = target: PGR (gene 5241) (UniProt P06401); experiment: TOX21_PR_LUC_Followup_Antagonist: Tox21 HEK293 Progesterone Receptor (PR) Antagonism Luciferase Follow-Up Assay (AID 2283938);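 note: curve fitted upward as signal gain over DMSO baseline despite antagonist label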
# Method in brief: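 Luminescence from ONE-Glo reagent, measured after 30 min at room temperature, served as readout. Cells (HEK293 carrying PR-A-luc) had been treated 16 h at 37C with DMSO-dissolved compounds. Activity was fitted against DMSO controls.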
# [16] = TOX21_PR_LUC_Followup_Antagonist_viability: Viability Assessment in the Tox21 HEK293 Progesterone Receptor (PR) Antagonism Luciferase Follow-Up Assay (AID 2283940)
# Method in brief: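 HEK293-PR-A-luc cells kept in charcoal-stripped FBS medium were plated 5 h before compound addition, then exposed 16 h at 37C; viability read as cellular ATP by luciferase luminescence, loss of signal indicating cytotoxicity.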
# [17] = TOX21_PR_LUC_Followup_Agonist_viability: Viability Assessment in the Tox21 HEK293 Progesterone Receptor (PR) Agonism Luciferase Follow-Up Assay (AID 2283941);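 note: loss of signal means cytotoxicity so actives lower viability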
# Method in brief: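 HEK293-PR-A-luc cells, kept in 10% charcoal-stripped FBS medium, were treated with compounds for 16 h at 37C. Viability read as cellular ATP by luciferase-coupled luminescence; loss of signal indicates cytotoxicity.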
# [18] = TOX21_p53_BLA_p3_viability: Viability Assessment in the Tox21 HCT-116 p53 Agonism Beta-lactamase Assay, Phase 3 (AID 2283593)
# Method in brief: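 HCT-116 cells (4000/well) rested 5 h at 37C, then got DMSO compounds by pin tool (217-fold dilution) for 16 h at 37C, 5% CO2. After the bla read, CellTiter-Glo was added and luminescence read at 30 min, room temperature.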
# [19] = target: Bile acid receptor (Homo sapiens) (UniProt Q96RI1); experiment: NVS_NR_hFXR_Agonist: NovaScreen (NVS) Nuclear Receptor Binding Assay for human Farnesoid X Receptor Agonism (FXR) (AID 2283347)
# Method in brief: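 Cell-free TR-FRET binding assay with extracted human FXR protein, agonist format, read 1 h after dosing. Primary screen at 25 uM single concentration in duplicate, actives retested in concentration series; gain of signal versus DMSO.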
# [20] = read-out: xenobiotic metabolism (CYP2C9), CYP2C9 (gene 1559); experiment: CLD_CYP2C9_6hr: CellzDirect (CLD) Gene Expression Assay for xenobiotic metabolism (CYP2C9) at 6 hours (AID 2283664)
# Method in brief: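 Primary human hepatocytes dosed daily with test chemicals at multiple concentrations; harvested at 6 h. CYP2C9 mRNA induction measured by qNPA chemiluminescence. Gain of signal fitted against 0.2% DMSO vehicle; cytotoxicity annotated from phase-contrast morphology.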
# [21] = target: mouse Estrogen Receptor alpha (Era), Esr1 (gene 13982) (UniProt P19785); experiment: NVS_NR_mERa: NovaScreen (NVS) Nuclear Receptor Binding Assay for mouse Estrogen Receptor alpha (Era) (AID 2283378);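 note: hit means loss of bound radioligand signal relative to DMSO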
# Method in brief: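 Filter scintillation counts of bound radioligand, measured 18 h post-dose, gave the readout; decreased signal relative to DMSO controls indicated displacement from mouse Era. Primary screen ran in duplicate at 25 uM; active chemicals were retested across concentrations.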
# [22] = ACEA_ER_AUC_viability: ACEA Biosciences xCELLigence Real-Time Cell Analysis on Estrogen Receptor Agonism for Viability (AID 2283782);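 note: continuous compound exposure with impedance area under curve over 80 h; hit means loss of impedance signal meaning reduced cell growth or viability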
# Method in brief: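 T-47D human breast cells in phenol red-free RPMI1640 with 10% charcoal-stripped FBS were dosed with an 8-point 1:4 dilution series from 100 uM top final concentration, in duplicate. Impedance-based growth was followed for 80 h; AUC analysed versus DMSO.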
# Chain of rat Gamma-Aminobutyric Acid Type A Receptor BDZ, alpha 6 site (GABARa6), Gabra6 (gene 29708) (P30191 whole entry, looked up): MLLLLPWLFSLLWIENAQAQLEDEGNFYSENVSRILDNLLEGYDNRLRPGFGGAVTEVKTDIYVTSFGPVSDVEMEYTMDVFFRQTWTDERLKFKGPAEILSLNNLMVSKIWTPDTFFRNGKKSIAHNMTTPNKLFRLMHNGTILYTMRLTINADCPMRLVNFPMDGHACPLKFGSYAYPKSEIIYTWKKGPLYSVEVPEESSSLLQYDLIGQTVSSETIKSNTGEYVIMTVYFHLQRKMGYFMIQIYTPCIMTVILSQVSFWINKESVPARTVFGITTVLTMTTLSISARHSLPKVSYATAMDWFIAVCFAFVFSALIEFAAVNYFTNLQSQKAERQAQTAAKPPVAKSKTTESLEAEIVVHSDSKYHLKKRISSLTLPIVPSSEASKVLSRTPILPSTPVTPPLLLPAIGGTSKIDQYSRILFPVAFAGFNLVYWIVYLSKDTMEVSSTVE
# Chain of Cellular tumor antigen p53 (Homo sapiens) (P04637 whole entry, looked up): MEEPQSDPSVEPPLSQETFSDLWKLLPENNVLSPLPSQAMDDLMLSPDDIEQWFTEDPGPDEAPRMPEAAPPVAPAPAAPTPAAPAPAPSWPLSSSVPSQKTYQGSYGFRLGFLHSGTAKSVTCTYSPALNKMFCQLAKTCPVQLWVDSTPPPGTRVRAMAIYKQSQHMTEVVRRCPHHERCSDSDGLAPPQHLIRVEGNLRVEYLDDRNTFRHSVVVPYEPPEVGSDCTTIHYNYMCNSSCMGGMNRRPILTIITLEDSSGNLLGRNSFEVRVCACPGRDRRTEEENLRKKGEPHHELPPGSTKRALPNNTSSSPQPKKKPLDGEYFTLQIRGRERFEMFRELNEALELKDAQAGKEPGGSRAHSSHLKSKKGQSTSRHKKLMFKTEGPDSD
# Chain of Norway rat Vesicular Monoamine Transporter (VMAT2), neurotransmitter transporter, Slc18a2 (gene 25549) (Q01827 whole entry, looked up): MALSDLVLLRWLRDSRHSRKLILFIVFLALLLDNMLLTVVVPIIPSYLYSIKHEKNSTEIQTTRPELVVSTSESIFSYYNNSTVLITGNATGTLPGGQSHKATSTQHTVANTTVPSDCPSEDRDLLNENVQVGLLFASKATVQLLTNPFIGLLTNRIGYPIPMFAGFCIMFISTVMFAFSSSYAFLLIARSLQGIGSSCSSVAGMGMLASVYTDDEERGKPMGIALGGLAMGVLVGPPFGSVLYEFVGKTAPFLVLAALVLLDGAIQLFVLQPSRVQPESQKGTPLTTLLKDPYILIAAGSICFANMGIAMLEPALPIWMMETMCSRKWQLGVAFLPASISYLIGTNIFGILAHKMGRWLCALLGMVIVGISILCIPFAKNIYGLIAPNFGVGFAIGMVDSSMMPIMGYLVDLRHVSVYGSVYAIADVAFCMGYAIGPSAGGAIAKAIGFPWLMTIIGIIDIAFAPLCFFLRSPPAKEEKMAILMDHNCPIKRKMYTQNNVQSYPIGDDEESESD
# Chain of Bile acid receptor (Homo sapiens) (Q96RI1 whole entry, looked up): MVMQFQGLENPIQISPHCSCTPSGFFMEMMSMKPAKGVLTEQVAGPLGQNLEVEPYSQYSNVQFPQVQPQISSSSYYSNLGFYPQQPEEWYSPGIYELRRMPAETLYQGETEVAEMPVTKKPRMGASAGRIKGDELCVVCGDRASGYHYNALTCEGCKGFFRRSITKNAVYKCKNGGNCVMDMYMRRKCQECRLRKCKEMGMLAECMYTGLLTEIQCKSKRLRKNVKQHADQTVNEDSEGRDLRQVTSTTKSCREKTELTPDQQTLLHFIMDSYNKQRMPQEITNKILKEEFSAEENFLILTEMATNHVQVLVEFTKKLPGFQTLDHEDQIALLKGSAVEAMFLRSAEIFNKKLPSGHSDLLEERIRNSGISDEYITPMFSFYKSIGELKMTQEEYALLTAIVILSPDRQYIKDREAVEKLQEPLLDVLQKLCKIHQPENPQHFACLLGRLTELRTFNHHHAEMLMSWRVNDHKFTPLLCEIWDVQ
# Chain of bovine Estrogen Receptor (ER), ESR1 (gene 407238) (P49884 whole entry, looked up): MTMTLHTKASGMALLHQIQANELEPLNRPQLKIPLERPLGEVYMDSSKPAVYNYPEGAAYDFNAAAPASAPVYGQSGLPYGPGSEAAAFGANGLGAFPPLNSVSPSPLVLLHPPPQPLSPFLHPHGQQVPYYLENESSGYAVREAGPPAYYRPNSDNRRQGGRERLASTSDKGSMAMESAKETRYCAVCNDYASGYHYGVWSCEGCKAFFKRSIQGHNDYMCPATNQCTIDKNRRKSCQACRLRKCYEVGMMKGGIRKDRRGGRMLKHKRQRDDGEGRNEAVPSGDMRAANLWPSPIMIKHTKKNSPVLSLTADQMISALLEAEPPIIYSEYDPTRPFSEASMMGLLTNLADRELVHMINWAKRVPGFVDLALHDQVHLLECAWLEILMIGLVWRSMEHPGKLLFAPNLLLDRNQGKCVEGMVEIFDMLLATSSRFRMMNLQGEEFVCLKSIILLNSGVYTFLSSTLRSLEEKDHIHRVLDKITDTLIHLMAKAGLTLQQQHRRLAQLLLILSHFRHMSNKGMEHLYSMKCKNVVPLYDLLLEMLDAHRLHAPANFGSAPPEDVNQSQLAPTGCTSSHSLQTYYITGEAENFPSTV
# Chain of Estrogen receptor (Homo sapiens) (P03372 whole entry, looked up): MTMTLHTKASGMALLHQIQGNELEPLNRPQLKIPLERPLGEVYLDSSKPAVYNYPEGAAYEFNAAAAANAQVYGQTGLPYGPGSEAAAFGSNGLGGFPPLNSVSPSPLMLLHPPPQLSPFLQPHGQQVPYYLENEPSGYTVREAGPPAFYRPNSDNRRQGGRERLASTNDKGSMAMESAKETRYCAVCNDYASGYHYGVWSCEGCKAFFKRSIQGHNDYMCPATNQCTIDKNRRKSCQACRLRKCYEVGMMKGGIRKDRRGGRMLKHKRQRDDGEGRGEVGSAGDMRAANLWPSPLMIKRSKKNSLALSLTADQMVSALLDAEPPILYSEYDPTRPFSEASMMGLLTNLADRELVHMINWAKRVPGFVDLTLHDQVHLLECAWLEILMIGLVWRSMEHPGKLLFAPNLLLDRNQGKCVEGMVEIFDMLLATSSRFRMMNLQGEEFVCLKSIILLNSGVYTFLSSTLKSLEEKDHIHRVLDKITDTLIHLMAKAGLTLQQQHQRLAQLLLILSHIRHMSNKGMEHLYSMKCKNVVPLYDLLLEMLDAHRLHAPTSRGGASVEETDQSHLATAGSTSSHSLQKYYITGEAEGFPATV
# Chain of PGR (gene 5241) (P06401 whole entry, looked up): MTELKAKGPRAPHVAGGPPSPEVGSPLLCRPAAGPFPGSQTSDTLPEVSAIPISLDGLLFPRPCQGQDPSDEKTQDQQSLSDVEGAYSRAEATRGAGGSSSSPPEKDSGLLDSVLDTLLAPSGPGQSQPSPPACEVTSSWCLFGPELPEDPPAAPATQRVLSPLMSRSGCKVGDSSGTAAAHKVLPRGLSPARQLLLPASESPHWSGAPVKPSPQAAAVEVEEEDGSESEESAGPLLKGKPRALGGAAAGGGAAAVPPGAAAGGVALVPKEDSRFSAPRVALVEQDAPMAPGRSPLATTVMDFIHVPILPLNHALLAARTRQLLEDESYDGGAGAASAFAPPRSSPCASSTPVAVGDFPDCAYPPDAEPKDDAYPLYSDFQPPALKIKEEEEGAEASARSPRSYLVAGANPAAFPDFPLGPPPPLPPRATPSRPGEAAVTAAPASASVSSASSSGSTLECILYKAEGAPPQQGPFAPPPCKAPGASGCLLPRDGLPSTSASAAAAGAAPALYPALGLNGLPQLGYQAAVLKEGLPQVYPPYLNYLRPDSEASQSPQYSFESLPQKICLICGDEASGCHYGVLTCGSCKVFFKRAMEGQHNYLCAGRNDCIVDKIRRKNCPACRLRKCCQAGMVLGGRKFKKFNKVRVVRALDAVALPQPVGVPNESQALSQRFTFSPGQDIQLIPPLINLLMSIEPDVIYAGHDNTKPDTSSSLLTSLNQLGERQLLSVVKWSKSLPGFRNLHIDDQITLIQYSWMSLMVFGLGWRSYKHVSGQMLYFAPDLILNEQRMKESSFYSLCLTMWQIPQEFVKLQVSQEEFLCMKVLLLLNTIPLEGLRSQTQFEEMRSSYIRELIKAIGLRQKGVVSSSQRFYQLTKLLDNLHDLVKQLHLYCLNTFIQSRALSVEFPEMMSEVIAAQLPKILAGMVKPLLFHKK
# Chain of mouse Estrogen Receptor alpha (Era), Esr1 (gene 13982) (P19785 whole entry, looked up): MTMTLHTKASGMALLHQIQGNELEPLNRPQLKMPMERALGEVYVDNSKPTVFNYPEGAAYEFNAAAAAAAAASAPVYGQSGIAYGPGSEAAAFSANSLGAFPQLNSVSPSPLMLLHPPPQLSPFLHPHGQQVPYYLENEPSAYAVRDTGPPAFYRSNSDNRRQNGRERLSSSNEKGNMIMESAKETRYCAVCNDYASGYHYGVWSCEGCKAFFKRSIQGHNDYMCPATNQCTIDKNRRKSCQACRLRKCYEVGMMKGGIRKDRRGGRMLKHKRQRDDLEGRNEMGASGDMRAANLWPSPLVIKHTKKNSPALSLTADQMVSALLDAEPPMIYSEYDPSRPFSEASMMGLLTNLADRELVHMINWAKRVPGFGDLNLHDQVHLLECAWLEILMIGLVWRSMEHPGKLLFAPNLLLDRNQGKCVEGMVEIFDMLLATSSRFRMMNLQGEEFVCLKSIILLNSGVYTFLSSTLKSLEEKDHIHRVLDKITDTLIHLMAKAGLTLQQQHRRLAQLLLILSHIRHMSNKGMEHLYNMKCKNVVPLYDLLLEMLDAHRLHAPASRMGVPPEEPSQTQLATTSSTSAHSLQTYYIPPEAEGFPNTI
smiles,measurement,setting,value
CC=Cc1ccc(OCC)c(O)c1,outcome,[1],inactive
COc1ccc(OC)c(N=Nc2c(O)ccc3ccccc23)c1,outcome,[1],inactive
same,AC50,[2],107 nM (active)
IC(I)=C(I)I,outcome,[3],inactive
same,outcome,[4],inactive
same,outcome,[5],inactive
same,AC50,[6],13.2 µM (active)
same,outcome,[7],inactive
same,AC50,[8],12.8 µM (active)
same,AC50,[9],13.7 µM (active)
same,outcome,[10],inactive
same,AC50,[11],13.9 µM (active)
[Cl][Dy]([Cl])[Cl],outcome,[2],inactive
Cc1cccc(C)c1[N+](=O)[O-],outcome,[1],inactive
COP(=S)(NC(C)C)Oc1ccc(C)cc1[N+](=O)[O-] (stereo not given),AC50,[3],9.3 µM (active)
same,AC50,[4],11.5 µM (active)
same,AC50,[12],20.3 µM (active)
same,outcome,[13],inactive
same,outcome,[14],inactive
same,AC50,[15],21.2 µM (active)
same,outcome,[16],inactive
same,outcome,[17],inactive
O=[N+]([O-])c1ccc(Oc2ccc(C(F)(F)F)cc2[N+](=O)[O-])cc1,outcome,[3],inactive
same,outcome,[5],inactive
same,outcome,[18],inactive
same,outcome,[7],inactive
same,outcome,[8],inactive
same,outcome,[9],inactive
same,outcome,[10],inactive
same,outcome,[11],inactive
C1CNCCN1,outcome,[2],inactive
CCCCOC(=O)C(C)Oc1ccc(Oc2ccc(C(F)(F)F)cn2)cc1 (stereo not given),outcome,[19],inactive
CCCCOC(=O)[C@@H](C)Oc1ccc(Oc2ccc(C(F)(F)F)cn2)cc1,outcome,[19],inactive
same,outcome,[20],inactive
CCCCCCCCOC(=O)c1cc(O)c(O)c(O)c1,outcome,[19],inactive
CCN(CCC#N)c1ccc(N=Nc2c(Cl)cc([N+](=O)[O-])cc2Cl)cc1,outcome,[19],inactive
COP(=O)(OC)Oc1ccc([N+](=O)[O-])cc1,outcome,[3],inactive
same,outcome,[4],inactive
same,outcome,[21],inactive
same,outcome,[18],inactive
same,outcome,[7],inactive
same,outcome,[9],inactive
same,outcome,[10],inactive
same,outcome,[11],inactive
same,outcome,[22],inactive

# Reference: PubChem BioAssay (EPA / NIEHS)
